Drawing on PubChem BioAssay (NCI), this text covers growth for 13 compounds.

Molecules are shown by their SMILES. Values joined by “and” are separate entries in the source; they are usually repeats but may differ in a detail not shown here. Identical values can stand only once. Compounds without any hit were thinned out: in the full panel of roughly 83,000, 20% have a hit.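 Step 1: grow cells in 96-well plates. Step 2: add test compound at a single concentration. Step 3: incubate 48 h. Step 4: record percent growth.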 Active and inactive are the calls of the source. How the source made its calls: active means growth percent below 10; inactive means the rest.

Among the test systems are NCI-H23 lung; NCI-H226 lung; NCI-H322M lung; HOP-62 NSCLC; NCI-H460 lung; HOP-92 NSCLC; NCI-H522 lung; A549/ATCC NSCLC; 786-0 renal; COLO 205 colon.
Assay in all cases: NCI-60 one-dose screen, 48 h (100 = growth as untreated, 0 = no growth, -100 = all killed)
Holding throughout (details): 10 µM unless noted

Regarding `CCCn1cc2c3c(cccc31)[C@H]1C[C@@H](C)CN(C)[C@@H]1C2`, the growth is 77% (inactive) in the assay with NCI-H23 lung; 93.4% (inactive) in the assay on NCI-H226 lung; 89.4% (inactive) with NCI-H322M lung; 86.4% (inactive) in the assay with HOP-62 NSCLC; 95.7% (inactive) with NCI-H460 lung; 29.7% (inactive) with HOP-92 NSCLC. Also, the values for the growth in the assay with NCI-H522 lung, in the assay on A549/ATCC NSCLC and with 786-0 renal were 85.9% (inactive), 96% (inactive) and 81.7% (inactive), respectively.

In the case of `CCCCS(=O)(=O)Cl`, the growth with NCI-H23 lung was 108% (inactive); with NCI-H226 lung, 100% (inactive); in the assay with NCI-H322M lung, 111% (inactive); with HOP-62 NSCLC, 122% (inactive); with NCI-H460 lung it was 106% (inactive); in the assay on HOP-92 NSCLC, 97.4% (inactive). For the same compound, the growth with NCI-H522 lung was 99.8% (inactive); in the assay with A549/ATCC NSCLC, 109% (inactive); in the assay on 786-0 renal, 103% (inactive); in the assay with COLO 205 colon, 109% (inactive).

As for `CC1=CC(=Nc2ccc(N(CCCl)CCCl)cc2)C=C(C)C1=O`, the growth in the assay with NCI-H23 lung was 23% (inactive); with NCI-H226 lung, 44.5% (inactive); with NCI-H322M lung, 79.2% (inactive); in the assay with HOP-62 NSCLC, 36.5% (inactive); in the assay with NCI-H460 lung, 7.26% (active); with HOP-92 NSCLC, -30.7% (active). Moreover, the growth in the assay with NCI-H522 lung was -87.2% (active); in the assay with A549/ATCC NSCLC, 38.4% (inactive); with 786-0 renal it was 21% (inactive); in the assay on COLO 205 colon, 39.5% (inactive).

In the case of `C[C@]12CCC3[C@@H](C[C@@H]4SC(Nc5ccccc5)=N[C@@]45CC(=O)CC[C@]35C)[C@@H]1CCC2=O` (stereo partly drawn), the growth in the assay with NCI-H23 lung is 42.5% (inactive); in the assay with NCI-H226 lung, 49.4% (inactive); with NCI-H322M lung it was 58.2% (inactive); with HOP-62 NSCLC it was 12.6% (inactive); in the assay with NCI-H460 lung, -13% (active); with HOP-92 NSCLC, -18.2% (active). For the same compound, the growth is -66% (active) in the assay on NCI-H522 lung, 33.5% (inactive) in the assay with A549/ATCC NSCLC and -45% (active) in the assay on 786-0 renal.

For `CCOC(=O)c1ccccc1C(=O)OCC`, the growth with NCI-H23 lung is 109% (inactive); in the assay with NCI-H226 lung it was 94.6% (inactive); in the assay on NCI-H322M lung, 97.8% (inactive); with HOP-62 NSCLC it was 92.6% (inactive); in the assay on NCI-H460 lung it was 112% (inactive); in the assay on HOP-92 NSCLC, 89.4% (inactive). In addition, the growth is 61.1% (inactive) in the assay with NCI-H522 lung, 99.2% (inactive) in the assay with A549/ATCC NSCLC, 96.4% (inactive) in the assay with 786-0 renal and 120% (inactive) in the assay with COLO 205 colon.

As to `CC[C@H](C)[C@H]1O[C@]2(C=C[C@@H]1C)C[C@@H]1C[C@@H](C/C=C(\C)[C@@H](O[C@H]3C[C@H](OC)[C@@H](O[C@H]4C[C@H](OC)[C@@H](NC)[C@H](C)O4)[C@H](C)O3)[C@@H](C)/C=C/C=C3\CO[C@@H]4[C@H](O)C(C)=C[C@@H](C(=O)O1)[C@]34O)O2`, the growth in the assay on NCI-H23 lung was -68.8% (active); in the assay on NCI-H226 lung it was -75.2% (active); with NCI-H322M lung, -22.3% (active); in the assay with HOP-62 NSCLC it was -60.9% (active); with NCI-H460 lung, -77.4% (active); with HOP-92 NSCLC, -33.8% (active). Besides, the growth in the assay with NCI-H522 lung is -70.3% (active); with A549/ATCC NSCLC, -51.6% (active); in the assay on 786-0 renal it was -88.4% (active); in the assay on COLO 205 colon it was -71.6% (active).

With `CN(C)c1ccc(N)cc1`, the growth in the assay with NCI-H23 lung was 96.6% (inactive) and 10.7% (inactive); with NCI-H226 lung, 101% (inactive) and 82.3% (inactive); with NCI-H322M lung, 95.3% (inactive) and 111% (inactive); in the assay on HOP-62 NSCLC, 93.7% (inactive) and 47.1% (inactive); in the assay with NCI-H460 lung, 103% (inactive) and 54.2% (inactive); with HOP-92 NSCLC it was 98.1% (inactive) and 41.6% (inactive). The growth in the assay on NCI-H522 lung is 85.1% (inactive); with A549/ATCC NSCLC, 97.2% (inactive) and 33.1% (inactive); in the assay with 786-0 renal it was 109% (inactive).

On to `CCC(=O)C(CC(C)[N+](C)(C)C)(c1ccccc1)c1ccccc1` (stereo not drawn), for which the growth in the assay with NCI-H23 lung was 91.7% (inactive); with NCI-H226 lung, 87.8% (inactive); in the assay with NCI-H322M lung it was 103% (inactive); with HOP-62 NSCLC, 91.6% (inactive); in the assay with NCI-H460 lung, 106% (inactive); with HOP-92 NSCLC, 103% (inactive). The growth was 86.1% (inactive) in the assay with NCI-H522 lung, 95.8% (inactive) in the assay on A549/ATCC NSCLC and 92.9% (inactive) in the assay with 786-0 renal.

For the compound `O=C(Cc1ccccc1)c1ccccc1`, the growth in the assay with NCI-H23 lung was 94.5% (inactive); in the assay on NCI-H226 lung, 102% (inactive); in the assay on NCI-H322M lung it was 103% (inactive); with HOP-62 NSCLC, 98.5% (inactive); with NCI-H460 lung it was 98.9% (inactive); with HOP-92 NSCLC it was 88.1% (inactive). Further, the growth was 103% (inactive) in the assay on NCI-H522 lung, 107% (inactive) with A549/ATCC NSCLC and 102% (inactive) in the assay on 786-0 renal.

On to `Nc1c(Cl)c(Cl)nc(C(=O)O)c1Cl`, for which the growth with NCI-H23 lung was 104% (inactive); with NCI-H226 lung it was 102% (inactive); with NCI-H322M lung, 80.8% (inactive); in the assay on HOP-62 NSCLC, 86.9% (inactive); with NCI-H460 lung, 102% (inactive); in the assay with HOP-92 NSCLC, 106% (inactive). In addition, the growth was 98.6% (inactive) in the assay with NCI-H522 lung, 108% (inactive) in the assay with A549/ATCC NSCLC, 103% (inactive) in the assay on 786-0 renal and 117% (inactive) with COLO 205 colon.

As for `CC1(C)S[C@H]2CC[C@H]3OC(=O)[C@@H]1N23`, the growth was 94.7% (inactive) with NCI-H23 lung; 98.1% (inactive) in the assay on NCI-H226 lung; 98.7% (inactive) with NCI-H322M lung; 104% (inactive) in the assay on HOP-62 NSCLC; 110% (inactive) in the assay on NCI-H460 lung; 77.9% (inactive) in the assay on HOP-92 NSCLC. Besides, the figures for the growth in the assay with NCI-H522 lung, in the assay on A549/ATCC NSCLC and in the assay on 786-0 renal were 88.9% (inactive), 96.6% (inactive) and 106% (inactive), respectively.

Turning to `NC(=O)c1c(Br)c(Br)c(Br)c(Br)c1C(=O)O` (tested in a mixture with another compound), the growth was 99.9% (inactive) and 100% (inactive) with NCI-H23 lung; 99.8% (inactive) and 98.4% (inactive) in the assay with NCI-H226 lung; 105% (inactive) and 114% (inactive) in the assay on NCI-H322M lung; 124% (inactive) and 103% (inactive) in the assay with HOP-62 NSCLC; 111% (inactive) in the assay on NCI-H460 lung; 85.8% (inactive) and 86% (inactive) in the assay with HOP-92 NSCLC. For the same compound, the growth in the assay with NCI-H522 lung is 93% (inactive) and 99.3% (inactive); with A549/ATCC NSCLC it was 102% (inactive) and 98% (inactive); in the assay with 786-0 renal, 109% (inactive) and 104% (inactive).

On to `O=C(CCCN1CCC2(CC1)C(=O)NCN2c1ccccc1)c1ccc(F)cc1`, for which the growth is 95.1% (inactive) and 49.3% (inactive) in the assay on NCI-H23 lung; 117% (inactive) and 102% (inactive) in the assay with NCI-H226 lung; 97.5% (inactive) and 81.5% (inactive) in the assay with NCI-H322M lung; 79.1% (inactive) and -10.2% (active) in the assay with HOP-62 NSCLC; 108% (inactive) and 94.1% (inactive) with NCI-H460 lung; 96.7% (inactive) and 67.2% (inactive) with HOP-92 NSCLC. The growth in the assay on NCI-H522 lung is 108% (inactive) and 80.4% (inactive); with A549/ATCC NSCLC it was 103% (inactive) and 89.3% (inactive); in the assay with 786-0 renal it was 101% (inactive) and 88.3% (inactive); in the assay on COLO 205 colon, 34.3% (inactive) and -64.9% (active).
